These results are taken from ChEMBL document CHEMBL3988442, “University of Dundee, Small-Polar-MMV Screening Library” (2021).

Molecules are shown by their SMILES.

This experiment has as its target AMP-activated protein kinase, AMPK (Homo sapiens) (UniProt P54646+O43741+P54619+Q9UGJ0+Q9Y478+Q13131+Q9UGI9). Briefly: AMP-dependent Kinase enzyme assay. An in vitro enzyme assay that detects ADP turnover that is directly proportional to AMPK activity. This uses naive AMPK that is activated during the assay with MK-8722. The note with it: 30 µM. In kind it is functional. More on the design: scale not given: direction of the effect not stated beside the values.
Turning to `CCn1ncnc1C(C)Nc1cc(C2CCNCC2)nc(C)n1` (stereo not given), the Percent Effect is -7.46%.

In the case of `COC(=O)C(NC(=O)c1cc(C)ccc1C)c1cccnc1` (stereo not given), the Percent Effect is 1.93%.

On to `C[C@@H]1CN(Cc2cn(C)nc2-c2ccccc2F)C[C@H](C)O1`, for which the Percent Effect is 19.5%.

With `CN(C)c1nc2sc(C(=O)N3CCNC(=O)CC3)cc2s1`, the Percent Effect came to 0.0719%.

On to `CCN1CCCC(NC(=O)c2ccc(C)[nH]c2=O)C1` (stereo not given), for which the Percent Effect is -5.78%.

As for `CC(NCc1nnc2n1CCCC2)c1nc(Cc2ccccc2)no1` (stereo not given), the Percent Effect was -1.56%.

On to `CCCS(=O)(=O)N1CCC(c2ccc(OC)cc2)CC1`, for which the Percent Effect turned out to be 2.67%.

For the compound `COc1cccc(C)c1C(=O)N1CCc2ncnc(NCCO)c2CC1`, the Percent Effect is -1.45%.

Regarding `O=C(Nc1cccc(N2CCOCC2)c1)N[C@H](CO)c1ccccc1`, the Percent Effect came out at 6.04%.

In the case of `c1ccc(Cc2noc(-c3ccc(NCC4CCCOC4)nc3)n2)cc1` (stereo not given), the Percent Effect stood at 6.64%.

Take `CC(C)OCCN1CCC(Nc2ncc(Br)cn2)CC1`: the Percent Effect came out at 10.5%.

As for `Cc1csc(N2CCN(Cc3ccccn3)CC2)n1`, the Percent Effect was -1.61%.

Take `O=C(Cc1c(F)cccc1Cl)Nc1cc(N2CCOCC2)ncn1`: the Percent Effect was determined as 5.35%.

On to `CCC[C@H]1CN(c2cncc(C(=O)N3CCCCC3)n2)C[C@@H]1N(C)C`, for which the Percent Effect is 14.2%.

With `Cc1cccc(C(C)C)c1NC(=O)NCCN(C(C)C)C(C)C`, the Percent Effect turned out to be 15.2%.

As to `Cc1noc(-c2ccc(N(C)Cc3cccnc3)nc2)n1`, the Percent Effect is -3.84%.

On to `Cc1cc(CN(C)C(=O)c2cc(COc3ccccc3)[nH]n2)n[nH]1`, for which the Percent Effect is 1.22%.

Take `COc1cc2c(cc1CNCc1cccnc1OC)OC(C)C2` (stereo not given): the Percent Effect was 0.485%.

On to `CC1CN(Cc2cccc(CNC3CCCC3)c2)CCO1` (stereo not given), for which the Percent Effect was determined as 2.35%.

In the case of `Clc1cc(NCc2ccncc2)nc2[nH]ccc12`, the Percent Effect was -59.2%.

As to `CSc1ccccc1NC(=O)c1ccc(N2CCOCC2)nn1`, the Percent Effect is -1.6%.

As to `CN(C)Cc1cn(-c2ccccc2C(=O)NCCC2CCCN2C)cn1` (stereo not given), the Percent Effect was -16.8%.

As to `COc1ccc2c(c1)CCCN2C(=O)NC1CCCCNC1=O` (stereo not given), the Percent Effect is 2.81%.

As for `CC(C)c1nc(C2CCCN2CCOCC2CC2)no1` (stereo not given), the Percent Effect came out at 7.32%.

Turning to `CC1(C)CN(Cc2ccncc2)CCS1(=O)=O`, the Percent Effect was -9.12%.

For `CCc1ccc(C(=O)N2CCCCC2CNS(C)(=O)=O)o1` (stereo not given), the Percent Effect is -5.12%.

For `COc1ccccc1C1CCN(C(=O)CN2C(=O)OC(C)(C)C2=O)CC1`, the Percent Effect was -11.8%.

As for `CCCc1nc(C(=O)N2CCn3nc(C(=O)OC)cc3C2)cs1`, the Percent Effect worked out at 1.42%.

Turning to `COCCC(=O)NCc1ccc(-c2ncncc2C(=O)N(C)C)cc1`, the Percent Effect was -7.24%.

Regarding `O=C1CCCN1C1CCCN(CCn2cc(Cl)cn2)C1` (stereo not given), the Percent Effect turned out to be 7.29%.

On to `O=C(c1cccc(-n2cnnc2)c1)N1C[C@@H](O)[C@H](N2CCOCC2)C1`, for which the Percent Effect worked out at 15.5%.

For `Clc1cc(NCc2nccs2)nc2[nH]ccc12`, the Percent Effect was 15.1%.

As to `c1nc(N2CCOCC2)sc1-c1cncn1CCCN1CCCCC1`, the Percent Effect was -0.295%.

Turning to `Cc1nsc(C(=O)NCCc2ccc(F)cc2)n1`, the Percent Effect is -2.41%.

As for `COc1ccc(C(=O)NCc2ccco2)nn1`, the Percent Effect is -4.45%.

Consider `COCc1cc(NCCCSc2nnc(C)s2)ncn1`, for which the Percent Effect came to 8.32%.

As to `CC(NCC(=O)N1CCc2sccc2C1)c1ccccc1F` (stereo not given), the Percent Effect was 10.8%.

`CCC(C#N)NC(=O)c1sccc1OC` (stereo not given): the Percent Effect is 2.49%.

Regarding `CC(C)c1nc(CN(C)C(=O)[C@H](N)Cc2ccc(Cl)cc2)cs1`, the Percent Effect is 2.32%.

For `COc1ccc(N2CCC(NS(=O)(=O)N(C)C(C)C)CC2)cc1`, the Percent Effect came to 13.8%.
